Assay results taken from PMC7862700, “An all-to-all approach to the identification of sequence-specific readers for epigenetic DNA modifications on cytosine”.

Experiments:
Assay in all cases: DAPPL (digital affinity profiling via proximity ligation, sequencing); 10 mM Tris-HCl pH 7.5, 50 mM NaCl, 1 mM DTT, 4% glycerol, room temperature, 30 min; GST-TFs on glutathione beads, 16-mer random dsDNA library, 0.1% formaldehyde crosslink after washing; high values mean tight binding
Conditions in all cases: protein: recombinant; tags: N-terminal GST; dsDNA, one strand shown
FLI1 = target: T1, FLI1 (Homo sapiens, UniProt Q01543 1-452)
T1 sequence: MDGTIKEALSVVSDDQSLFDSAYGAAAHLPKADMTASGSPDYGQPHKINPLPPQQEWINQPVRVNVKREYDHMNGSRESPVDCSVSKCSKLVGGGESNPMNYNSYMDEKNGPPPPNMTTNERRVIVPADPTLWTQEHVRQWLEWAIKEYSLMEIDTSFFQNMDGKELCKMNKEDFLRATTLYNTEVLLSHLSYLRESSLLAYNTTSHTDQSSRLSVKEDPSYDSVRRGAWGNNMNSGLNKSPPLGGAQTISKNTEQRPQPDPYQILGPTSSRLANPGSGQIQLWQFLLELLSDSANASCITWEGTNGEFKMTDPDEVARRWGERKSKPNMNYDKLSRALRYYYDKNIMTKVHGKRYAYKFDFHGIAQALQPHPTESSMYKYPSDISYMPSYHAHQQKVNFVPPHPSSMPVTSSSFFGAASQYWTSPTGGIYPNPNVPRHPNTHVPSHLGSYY
Procedure, shortened: (§1)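 Binding signal is each hexamer's read frequency for a factor divided by its frequency in the tag-only sample. The factors were GST-fused human transcription factors from yeast, captured on glutathione beads, DNA-barcoded and pooled with that sample. Pools were incubated with 200 nmole of a random double-stranded 16-mer DNA library in Tris/NaCl/DTT/glycerol buffer at room temperature for 30 min, then washed, crosslinked with 0.1% formaldehyde, proximity-ligated with BsaI/T4 ligase (1 h, 37 °C), PCR-amplified and sequenced on an Illumina NextSeq500.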

ELK1 = target: T2, ELK1 (Homo sapiens, UniProt P19419 1-428)
T2 sequence: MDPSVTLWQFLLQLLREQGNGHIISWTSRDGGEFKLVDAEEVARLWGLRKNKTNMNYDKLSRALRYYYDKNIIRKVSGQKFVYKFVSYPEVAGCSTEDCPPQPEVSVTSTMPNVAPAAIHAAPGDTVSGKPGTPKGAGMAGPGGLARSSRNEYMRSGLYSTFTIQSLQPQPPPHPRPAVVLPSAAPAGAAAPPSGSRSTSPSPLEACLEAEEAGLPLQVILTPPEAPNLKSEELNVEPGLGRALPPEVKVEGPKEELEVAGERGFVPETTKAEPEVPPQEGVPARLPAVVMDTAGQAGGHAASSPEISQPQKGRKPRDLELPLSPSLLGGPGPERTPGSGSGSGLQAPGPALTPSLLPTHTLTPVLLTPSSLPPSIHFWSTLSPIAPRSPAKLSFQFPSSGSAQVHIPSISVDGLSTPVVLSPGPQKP
Procedure, shortened: as §1

GABPA = target: T3, GABPA (Homo sapiens, UniProt Q06546 1-454)
T3 sequence: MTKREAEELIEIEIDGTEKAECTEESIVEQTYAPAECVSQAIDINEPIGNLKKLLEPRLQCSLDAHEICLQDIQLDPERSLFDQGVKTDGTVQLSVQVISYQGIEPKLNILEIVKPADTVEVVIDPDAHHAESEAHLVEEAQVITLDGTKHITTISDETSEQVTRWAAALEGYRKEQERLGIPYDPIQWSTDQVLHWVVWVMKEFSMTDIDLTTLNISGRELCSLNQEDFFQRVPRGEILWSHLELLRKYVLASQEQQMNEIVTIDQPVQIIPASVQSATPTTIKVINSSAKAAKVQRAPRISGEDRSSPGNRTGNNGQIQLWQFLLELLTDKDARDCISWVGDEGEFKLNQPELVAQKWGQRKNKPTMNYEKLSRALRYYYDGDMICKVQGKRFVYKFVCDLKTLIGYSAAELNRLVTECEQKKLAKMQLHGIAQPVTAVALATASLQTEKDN
Procedure, shortened: as §1

ERG = target: T4, ERG (Homo sapiens, UniProt P11308 1-479)
T4 sequence: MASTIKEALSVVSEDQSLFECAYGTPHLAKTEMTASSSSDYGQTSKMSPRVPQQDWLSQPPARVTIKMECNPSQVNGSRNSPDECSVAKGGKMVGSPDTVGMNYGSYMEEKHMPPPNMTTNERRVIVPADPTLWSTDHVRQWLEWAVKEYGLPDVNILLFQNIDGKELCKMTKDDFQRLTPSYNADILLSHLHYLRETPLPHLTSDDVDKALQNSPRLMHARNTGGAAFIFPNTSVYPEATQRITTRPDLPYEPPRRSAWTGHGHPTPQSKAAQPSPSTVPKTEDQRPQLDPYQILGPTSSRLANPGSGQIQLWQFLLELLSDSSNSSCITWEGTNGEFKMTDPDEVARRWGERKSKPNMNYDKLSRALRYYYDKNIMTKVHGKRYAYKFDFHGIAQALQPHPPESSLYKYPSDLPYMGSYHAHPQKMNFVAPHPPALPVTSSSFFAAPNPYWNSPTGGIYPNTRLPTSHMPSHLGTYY
Procedure, shortened: as §1

ELF1 = ELF1 (Homo sapiens, UniProt P32519 1-619)
Sequence of ELF1 (P32519 whole entry): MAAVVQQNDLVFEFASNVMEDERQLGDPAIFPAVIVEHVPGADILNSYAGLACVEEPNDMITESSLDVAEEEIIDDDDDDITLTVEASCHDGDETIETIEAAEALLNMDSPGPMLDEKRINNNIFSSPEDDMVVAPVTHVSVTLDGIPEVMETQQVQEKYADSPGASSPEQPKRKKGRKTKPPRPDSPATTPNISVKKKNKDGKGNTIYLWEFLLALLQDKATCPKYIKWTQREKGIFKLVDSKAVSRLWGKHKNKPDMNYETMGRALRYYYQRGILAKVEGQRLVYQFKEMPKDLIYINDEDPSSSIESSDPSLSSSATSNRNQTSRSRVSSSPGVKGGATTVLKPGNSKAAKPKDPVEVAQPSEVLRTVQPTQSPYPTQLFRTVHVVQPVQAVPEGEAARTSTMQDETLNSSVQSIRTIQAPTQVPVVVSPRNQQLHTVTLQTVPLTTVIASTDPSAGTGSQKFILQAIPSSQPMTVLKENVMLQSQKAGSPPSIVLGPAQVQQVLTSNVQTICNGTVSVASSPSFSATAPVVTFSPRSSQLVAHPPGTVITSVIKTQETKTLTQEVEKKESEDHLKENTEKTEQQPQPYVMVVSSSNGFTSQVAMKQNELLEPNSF
Procedure, shortened: as §1

EHF = target: T5, EHF (Homo sapiens, UniProt Q9NZC4 1-300)
T5 sequence: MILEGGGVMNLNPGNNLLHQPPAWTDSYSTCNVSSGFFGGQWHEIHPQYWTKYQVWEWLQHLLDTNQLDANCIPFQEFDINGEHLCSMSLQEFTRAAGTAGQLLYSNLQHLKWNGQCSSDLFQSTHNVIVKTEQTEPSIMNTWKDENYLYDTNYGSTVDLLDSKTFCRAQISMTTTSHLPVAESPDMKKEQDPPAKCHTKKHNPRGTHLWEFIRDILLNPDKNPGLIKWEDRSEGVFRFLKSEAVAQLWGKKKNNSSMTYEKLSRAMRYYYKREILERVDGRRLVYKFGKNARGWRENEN
Procedure, shortened: as §1

SPI1 = SPI1 (Homo sapiens, UniProt P17947 1-270)
Procedure, shortened: as §1

SPIB = SPIB (Homo sapiens, UniProt Q01892 1-262)
Sequence of SPIB (Q01892 whole entry): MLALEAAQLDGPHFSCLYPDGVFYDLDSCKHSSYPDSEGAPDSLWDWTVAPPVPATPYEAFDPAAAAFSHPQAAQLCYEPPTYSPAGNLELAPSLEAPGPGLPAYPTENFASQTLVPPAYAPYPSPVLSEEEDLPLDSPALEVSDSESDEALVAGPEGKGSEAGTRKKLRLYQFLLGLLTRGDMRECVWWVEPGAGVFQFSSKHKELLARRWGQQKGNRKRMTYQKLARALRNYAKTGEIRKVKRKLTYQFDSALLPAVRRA
Procedure, shortened: as §1

ELK3 = target: T6, ELK3 (Homo sapiens, UniProt P41970 1-407)
T6 sequence: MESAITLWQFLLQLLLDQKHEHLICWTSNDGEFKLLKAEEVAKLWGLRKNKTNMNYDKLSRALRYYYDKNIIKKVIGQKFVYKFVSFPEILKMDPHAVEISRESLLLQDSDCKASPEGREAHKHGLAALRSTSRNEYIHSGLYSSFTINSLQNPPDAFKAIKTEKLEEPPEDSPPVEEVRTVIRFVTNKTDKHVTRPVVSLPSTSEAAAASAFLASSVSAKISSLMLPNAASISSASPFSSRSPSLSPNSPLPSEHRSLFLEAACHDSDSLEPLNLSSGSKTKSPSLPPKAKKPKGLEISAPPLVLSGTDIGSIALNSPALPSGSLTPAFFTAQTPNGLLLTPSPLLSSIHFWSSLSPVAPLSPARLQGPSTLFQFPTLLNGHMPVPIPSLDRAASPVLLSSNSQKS
Procedure, shortened: as §1

CCTCGC was tested, and the binding signal (FLI1) was 1.53 fold enrichment (6-mer frequency, TF over GST control), the binding signal (ELK1) was 1.54 fold enrichment (6-mer frequency, TF over GST control) and the binding signal (GABPA) was 1.43 fold enrichment (6-mer frequency, TF over GST control). For the same sequence, the binding signal (ERG) was 1.5 fold enrichment (6-mer frequency, TF over GST control), the binding signal (ELF1) was 1.37 fold enrichment (6-mer frequency, TF over GST control) and the binding signal (EHF) was 1.42 fold enrichment (6-mer frequency, TF over GST control). For the same sequence, the binding signal (SPI1) was 1.39 fold enrichment (6-mer frequency, TF over GST control), the binding signal (SPIB) was 1.42 fold enrichment (6-mer frequency, TF over GST control) and the binding signal (ELK3) was 1.26 fold enrichment (6-mer frequency, TF over GST control).
